Screening results as filed in PubChem.
Hits are enriched below; roughly 4% of the tested compounds scored in any of these assays.
Mtb FBA inh: inhibits M. tuberculosis FBA enzyme; P9WQA3; purified M. tuberculosis FBA, fluorescence read-out; inhibition, % at 1 µM; 360,000 compounds, 2.3% hits; in the data active = inhibition above about 27%;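 also: 0% = vehicle and 100% = reference inhibitor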
GDH-TPI inh: GDH-TPI coupled enzyme inhibition counter-screen; GDH-TPI coupled enzyme counterscreen, NADH absorbance; inhibition, % at 4.8 µM; 360,000 compounds, 1.2% hits; in the data active = inhibition above about 30%;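 also: 0% = DMSO wells and 100% = wells lacking the enzyme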
Mtb UGM inh: Mtb UDP-galactopyranose mutase inhibition | inhibition, % at 10 µM | 320,000 compounds, 0.06% hits | purified UGM, fluorescence polarization probe displacement; in the data active = inhibition above about 10%, passing the limit was not always enough
Rv3671c protease: Rv3671c (M. tuberculosis) protease inhibition. 320,000 compounds, 0.048% hits. inhibition, % at 5.96 µM; in the data active = inhibition above about 38%;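 also: extracellular domain of Rv3671c used as enzyme; 0% = enzyme with DMSO and 100% = no enzyme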
Mtb betalactam: beta-lactam sensitization of Mtb H37Rv; inhibition, % at 25 µM; 330,000 compounds, 0.27% hits; M. tuberculosis H37Rv growth with meropenem, percent inhibition; AID 434955; call rule not given here;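 also: growth measured after seven days incubation then overnight dye step; 0% = bacteria only wells and 100% = bacteria with antibiotic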
RecA splice inh: inhibitors of M. tuberculosis RecA intein splicing; P9WHJ3; cell-free RecA intein splicing, fluorescence; inhibition, % (test concentration not listed); 290,000 compounds, 0.75% hits; in the data active = inhibition above about 30%;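 also: 0% = vehicle wells and 100% = reference inhibitor control wells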
Target sequence (P9WHJ3 whole entry, looked up, canonical isoform): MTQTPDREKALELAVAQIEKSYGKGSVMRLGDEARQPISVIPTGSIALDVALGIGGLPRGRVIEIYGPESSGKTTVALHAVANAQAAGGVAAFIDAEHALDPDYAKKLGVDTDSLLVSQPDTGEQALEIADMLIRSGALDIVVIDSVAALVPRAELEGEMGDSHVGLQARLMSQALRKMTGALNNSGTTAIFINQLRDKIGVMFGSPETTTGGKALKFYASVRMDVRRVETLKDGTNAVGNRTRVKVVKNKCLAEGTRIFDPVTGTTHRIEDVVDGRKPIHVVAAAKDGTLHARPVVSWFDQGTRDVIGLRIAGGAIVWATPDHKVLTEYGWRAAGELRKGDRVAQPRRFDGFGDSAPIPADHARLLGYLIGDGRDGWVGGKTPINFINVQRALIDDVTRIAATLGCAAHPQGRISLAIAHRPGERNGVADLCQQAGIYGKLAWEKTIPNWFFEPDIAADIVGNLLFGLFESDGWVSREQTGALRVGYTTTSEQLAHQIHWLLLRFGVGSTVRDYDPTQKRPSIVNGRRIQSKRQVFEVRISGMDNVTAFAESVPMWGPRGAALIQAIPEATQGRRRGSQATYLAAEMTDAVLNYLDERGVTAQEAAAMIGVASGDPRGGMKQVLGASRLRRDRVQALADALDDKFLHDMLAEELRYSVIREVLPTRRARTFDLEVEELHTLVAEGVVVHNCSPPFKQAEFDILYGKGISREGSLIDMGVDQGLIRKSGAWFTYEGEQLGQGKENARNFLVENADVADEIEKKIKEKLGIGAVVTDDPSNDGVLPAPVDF
Starred values were filed as active, the others as inactive; i = inactive; x = no result shown; + = active, no number.

SMILES	Mtb FBA inh	GDH-TPI inh	Mtb UGM inh	Rv3671c protease	Mtb betalactam	RecA splice inh
Cc1cc(NC(=O)c2cccs2)ncc1NC(=O)C(C)(C)C	-2	-11	0	7	-1	-3
CC(C)CCNC(=O)c1cc2c(s1)-c1ccccc1S(=O)(=O)C2	15	32*	0	-3	6	-2
CC1=C(O)C(=O)C(C2=C(O)C(=O)C(C)=C(O)C2=O)=C(O)C1=O	4	49*	x	x	x	x
COc1cc(/C=N/NC(=O)c2cc(C)oc2C)ccc1O	-3	24	3	5	-3	-5
Cc1c(-n2c(SCC(=O)C(C)(C)C)nc3ccccc3c2=O)c(=O)n(-c2ccccc2)n1C	145*	8	-2	-5	2	0
CN(C(=O)CN1C(=O)S/C(=C\c2ccc(Cl)cc2)C1=O)C1CCS(=O)(=O)C1 (stereo not drawn)	5	38*	0	1	4	-1
CC(=O)Nc1ccc(-c2ccnc3c2CC(C)(C(=O)Nc2ccc4c(c2)OCO4)O3)cc1 (stereo not drawn)	0	14	x	x	x	x
COc1ccccc1NC(=O)C(C)OC(=O)c1nc2nc(C)cc(C)n2n1 (stereo not drawn)	-4	5	x	-1	-16	0
O=C(CCNS(=O)(=O)c1ccccc1)OCC(=O)c1ccc(Cl)cc1	1	-1	1	-3	-2	2
CCn1cnc2c1c(=O)n(CC(=O)OC(C)C(N)=O)c(=O)n2Cc1ccccc1 (stereo not drawn)	4	6	3	4	14	1
O=C1c2cccc3c(N4CCCCC4)ccc(c23)C(=O)N1c1ccccn1	0	3	10*	-3	x	-16
Cc1oc(=O)c(NC(=O)c2ccccc2)cc1C(C)O (stereo not drawn)	3	14	-1	6	8	3
CC(C)(C)c1ccc(C(=O)NCCC(=O)Nc2cc(Cl)ccc2N2CCOCC2)cc1	1	-2	1	-8	8	x
Cc1ccc(S(=O)(=O)Cn2nnnc2C(CC(C)C)N2CCN(C3CCCC3)CC2)cc1 (stereo not drawn)	-3	-13	-1	1	1	1
CCc1csc(CCNC(=O)C2CCC(=O)N(Cc3cccc(C(F)(F)F)c3)C2)n1 (stereo not drawn)	3	3	5	-10	-26	2
CCOC(=O)/C(C#N)=C/c1ccc(N2CCN(C)CC2)cc1	-4	12	1	0	2	-3
O=C(c1ccc(Cl)c(Cl)c1)N1CCC(=O)N(C(COCc2cccc(C(F)(F)F)c2)Cc2ccccc2)CC1 (stereo not drawn)	73*	1	-1	-13	-8	16
CC(C)(C)OC(=O)[C@H](Cc1ccccc1)NC(=O)c1ncn2c1c(=O)[nH]c1ccc(Br)cc12	2	8	x	x	x	x
CCOC(=O)c1nc(Nc2ccccc2)c2ccccc2n1	-1	22	4	0	-13	0
Cc1cccc(NC(=O)COC(=O)c2cccs2)c1C	-4	-7	-1	3	-5	1
C[C@@H]1CN([C@@H](C)CO)C(=O)CCCn2nncc2CO[C@@H]1CN(C)C(=O)Nc1ccc2c(c1)OCO2	2	2	x	x	x	x
COc1ccccc1C1(CCN=Cc2ccc(N(C)C)cc2)CCOC(C)(C)C1 (stereo not drawn)	-2	24	-3	-5	-5	-1
Cc1nc(Nc2ccc(Cl)c(Cl)c2)sc1C(/C=C/c1ccc2c(c1)OCO2)=NNc1ccc([N+](=O)[O-])cc1[N+](=O)[O-]	0	6	x	x	x	x
COc1ccc(OC)c(C2C(C(C)=O)=C(O)C(=O)N2c2ccc(F)cc2)c1 (stereo not drawn)	-2	37*	-2	-4	9	2
O=C1N=C(N2CCCC2)S/C1=C\c1ccccc1	-4	54*	5	-3	-4	0
SMILES	Mtb FBA inh	GDH-TPI inh	Mtb UGM inh	Rv3671c protease	Mtb betalactam	RecA splice inh
Cc1nnc(C)n1/N=C/c1ccc(-c2ccccc2Cl)o1	1	46*	0	3	-5	2
Cc1cccn2cc(-c3ccc(S(=O)(=O)N4CCCCC4)cc3)nc12	135*	8	-1	5	0	-1
Cc1c(NS(=O)(=O)c2ccc3c(c2)OCCO3)cccc1-c1nc2cccnc2s1	2	12	-1	-12	-14	8
COc1cc(/C=N/N=C/c2cc(OC)c(O)c(OC)c2)cc(OC)c1O	-4	35*	-1	-11	-1	-3
CC(/C=C/C=C/c1ccccc1)=N/NC(=O)CNc1ccc(C)cc1	-3	33*	0	0	12	4
CCOc1cc(/C=C2/C(=N)N3N=C(CC)SC3=NC2=O)ccc1OC(=O)c1ccco1	-1	12	-3	-2	75	21
O=C(O)c1ccccc1N=Nc1ccc(O)cc1	-6	36*	-1	-3	0	-2
COc1cccc(C(=O)Nc2cc(-c3cn4cccnc4n3)ccc2C)c1	+	16	-3	-1	26	-3
O=C(CCNS(=O)(=O)c1ccccc1)NCC1CCCCC1	3	-6	x	x	x	x
Cc1cc(N2CCN(C)CC2)nc2ccc(NC(=S)NCCC(C)C)cc12	6	14	1	-4	51	-2
c1ccc2nc(N3CCCC3)c(N3CCCCC3)nc2c1	1	0	x	x	x	x
CCOc1ccc2c(c1)C(NC(C)=O)C(=O)N2CCN1CCOCC1 (stereo not drawn)	-1	2	0	x	-4	43*
Cc1ccc(CN(C)C(=O)C2CCC(=O)N(C3CCCCCC3)C2)cc1 (stereo not drawn)	2	10	3	-7	-6	1
Cc1nc2c(S(=O)(=O)c3ccccc3)cnn2c(C)c1C	44*	0	x	6	-7	-1
CSc1ccc(/C=N/NC(=O)c2cc(O)cc(O)c2)cc1	2	49*	3	-11	0	-1
S=C(NCc1ccco1)N/N=C/c1ccc(Cl)cc1	-2	7	1	-19	-4	-7
CCCOc1ccc(C2C(C(=O)OC)=CN(CCOC)C=C2C(=O)OC)cc1	+	-3	-1	9	-5	-115
Cc1ccc2nc(-c3cccc(N)c3)[nH]c2c1	137*	8	0	-4	0	0
Cc1ccccc1-c1noc(N)c1C#N	3	13	-1	-1	74	13
CCCNC(=O)c1ccc(N2CCC3(CC2)CC(c2ccccc2)=NO3)c(NC(=O)Cc2ccc(F)cc2)c1	-5	0	-1	-4	99	6
COC(=O)c1cc2c(-c3ccccc3)cc3ccccn3c-2c1C(=O)OC	-4	35*	0	0	20	-2
CCn1c(NC(=O)c2cccs2)nc2ccccc21	1	36*	-2	7	100	1
CCCC(=O)Nc1ccc2oc(-c3ccc(OC)c(Br)c3)nc2c1	125*	16	-3	-10	13	x
CCN(CC)c1ccc(/C=N/NC(=O)c2ccc(Br)o2)cc1	-2	22	0	11	4	1
Cc1cccnc1NC(=S)NC(=O)/C=C/c1ccco1	0	16	-3	-2	-12	-6
Cc1cc(OCC(=O)NCc2cccnc2)c2c(C)c(Cc3ccccc3)c(=O)oc2c1	12	0	-1	-10	0	0
